9 compounds from PubChem BioAssay (EPA / NIEHS) can be followed below.

Usually AC50 stands for the concentration giving half of the maximal activity seen.

Assay [1] deals with Glucocorticoid receptor (Homo sapiens) (UniProt P04150). In words: ATG_GR_TRANS: Attagene TRANS-FACTORIAL HepG2 Assay for human Glucocorticoid Receptor (GR) (AID 2282978; active means hit-call score of the fitted dose curve at least 0.9, where 1 is the maximum;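 further: activators score as hits since higher reporter transcript over DMSO is fitted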). The following applies: HepG2 Attagene TRANS GR reporter, mRNA transcription. The procedure, abridged: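 In this trans-factorial format, exogenous NR-GAL4 chimeric proteins in transfected HepG2 cells regulate GAL4-UAS reporter transcription. After 24 h treatment, reporter mRNA induction relative to DMSO is read by RT-PCR and capillary electrophoresis.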

Assay [2] can be described thus: ATG_M_06_TRANS: Attagene TRANS-FACTORIAL HepG2 Assay for M06 Transcription Factor (Internal Marker) (AID 2282983; active means hit-call score of the fitted dose curve at least 0.9, where 1 is the maximum;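 further: reporter transcript level by RT-PCR then capillary electrophoresis fluorescence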). The note with it: HepG2 Attagene TRANS M06 internal marker reporter. A digest of the protocol: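 Measured by capillary electrophoresis of fluorescently labelled RT-PCR products, this endpoint reflects reporter mRNA in HepG2 cells harbouring exogenous NR-GAL4 reporter constructs after 24 h exposure, with DMSO as baseline.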

The nature of assay [3]: ATG_M_32_TRANS: Attagene TRANS-FACTORIAL HepG2 Assay for M32 Transcription Factor (Internal Marker) (AID 2282984; active means hit-call score of the fitted dose curve at least 0.9, where 1 is the maximum;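 further: transcript level of a background control reporter unit measured by RT-PCR and capillary electrophoresis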). The following applies: HepG2 Attagene TRANS M32 internal marker reporter. A digest of the protocol: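 HepG2 cells transiently transfected with multiple GAL4-UAS reporter transcription units, dosed for 24 hours; reporter mRNA quantified by RT-PCR, 6-FAM primer extension, HpaI digestion and capillary electrophoresis. Gain-of-signal fitted versus DMSO baseline; internal background-control marker.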

The target of assay [4] is Nuclear receptor subfamily 4 group A member 2 (Homo sapiens) (UniProt P43354). In words: ATG_NURR1_TRANS: Attagene TRANS-FACTORIAL HepG2 Assay for human Nuclear Receptor Related Protein 1 (NURR1) (AID 2282985; active means hit-call score of the fitted dose curve at least 0.9, where 1 is the maximum). The following applies: HepG2 Attagene TRANS reporter, mRNA readout. A digest of the protocol: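 HepG2 cells transiently transfected with GAL4-UAS reporter units and chimeric NR-Gal4 constructs; chemical exposure 24 h. Reporter mRNA quantified by RT-PCR, fluorescent labelling and capillary electrophoresis; gain of signal fitted relative to DMSO baseline.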

Assay [5] has as its target Transcriptional activator Myb (Homo sapiens) (UniProt P10242). In words: ATG_Myb_CIS: Attagene CIS-FACTORIAL HepG2 Assay for human Myeloblastosis (Myb) Proto-Oncogene Transcription Factor (AID 2282986). The note with it: HepG2 Attagene CIS-FACTORIAL Myb reporter transcription; actives raise or lower the signal. The procedure, abridged:
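Steps: transfect HepG2 with cis-regulated reporter units; dose with chemical for 24 h; isolate RNA, reverse-transcribe, PCR-amplify and FAM-label reporter sequences; digest with HpaI; resolve by capillary electrophoresis. Activity fitted in both directions relative to DMSO.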

Assay [6] deals with Nuclear respiratory factor 1 (Homo sapiens) (UniProt Q16656). Nature of the assay: ATG_NRF1_CIS: Attagene CIS-FACTORIAL HepG2 Assay for human Nuclear Respiratory Factor 1 (NRF1) Orphan Gene (AID 2282987). The note with it: HepG2 NRF1 cis-element reporter, Attagene multiplex; actives raise or lower the signal. A digest of the protocol: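 Fluorescence intensity of labelled reporter cDNA fragments, resolved by capillary electrophoresis, served as readout for NRF1 cis-element activity. Transiently transfected HepG2 cells were dosed for 24 hours; activity in either direction was fitted against DMSO negative control.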

The nature of assay [7]: ATG_NFI_CIS: Attagene CIS-FACTORIAL HepG2 Assay for human Nuclear Factor I (NFI) (AID 2282989). The note with it: HepG2 cis-regulatory reporter, NFI response element transcription; actives raise or lower the signal. The procedure, abridged:
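HepG2, transient MRTU, 24 h exposure; RNA→cDNA→PCR→FAM label→HpaI→CE fluorescence. Bidirectional fit, DMSO = baseline.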

For assay [8], the target named is Myc proto-oncogene protein (Homo sapiens) (UniProt P01106). In words: ATG_Myc_CIS: Attagene CIS-FACTORIAL HepG2 Assay for human Myelocytomatosis (Myc) Proto-Oncogene Transcription Factor (AID 2282990). The following applies: HepG2, Attagene cis-reporter transcription factor activity; actives raise or lower the signal. A digest of the protocol: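 Multiplexed cis-reporter transcription in HepG2 cells after 24 h chemical treatment. Reporter mRNA measured by RT-PCR and capillary electrophoresis fluorescence; activity fitted bidirectionally against DMSO control.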

Assay [9] is described as follows: ATG_NF_kB_CIS: Attagene CIS-FACTORIAL HepG2 Assay for human Nuclear Factor Kappa B (NF-kB) (AID 2282991). The note with it: HepG2 Attagene cis-factorial NF-kB reporter mRNA; actives raise or lower the signal. The procedure, abridged:
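Endogenous transcription factor activity in HepG2 was captured via cis-regulated reporter constructs; after 24 h dosing, reporter mRNA was reverse-transcribed, amplified, fluorescently labelled and sized by capillary electrophoresis, with activity fitted bidirectionally relative to DMSO.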

Assay [10] is described as follows: ATG_NRF2_ARE_CIS: Attagene CIS-FACTORIAL HepG2 Assay for human Nuclear Factor Erythroid 2 Related Factor 2 (NFR2) response to Antioxidant Response Elements (ARE) (AID 2282992). The following applies: HepG2 Attagene ARE/NRF2 reporter, transcription factor activity; actives raise or lower the signal. A digest of the protocol: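 Multiplexed reporter mRNA profiling in HepG2 after a 24 h chemical exposure. Curves fitted in both directions relative to DMSO negative control.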

The nature of assay [11]: ATG_Oct_MLP_CIS: Attagene CIS-FACTORIAL HepG2 Assay for human Octamer-Binding Transcription Factor (Oct) (AID 2282993). The note with it: HepG2 Attagene cis-factorial Oct reporter, mRNA; actives raise or lower the signal. A digest of the protocol: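 Multiplexed cis-reporter assay in human liver HepG2 cells, 24 h incubation. Reporter RNA amplified and labelled, then resolved by capillary electrophoresis; DMSO serves as negative control and baseline.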

The target of assay [12] is Cellular tumor antigen p53 (Homo sapiens) (UniProt P04637). Nature of the assay: ATG_p53_CIS: Attagene CIS-FACTORIAL HepG2 Assay for human p53 Transcription Factor (AID 2282994). The note with it: HepG2 p53 cis-element reporter, Attagene mRNA; actives raise or lower the signal. A digest of the protocol: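 Multiplexed reporter mRNA assay in human HepG2 liver cells; cis-regulated units report endogenous factor activity. Values come from bidirectional curve fitting against DMSO negative control after 24 h treatment.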

The nature of assay [13]: BSK_3C_TissueFactor: BioMAP Diversity Plus: 3C Assay for Tissue Factor Biomarker Activity (AID 2282997). The note with it: BioMAP 3C HUVEC, tissue factor biomarker readout; actives raise or lower the signal. The procedure, abridged:
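Values derive from bidirectional curve fitting against DMSO of Tissue Factor ELISA signals, taken 24 h after dosing primary human umbilical vein endothelial cells.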

Assay [14] in a line: BSK_3C_uPAR: BioMAP Diversity Plus: 3C Assay for Urokinase-type plasminogen activator receptor (uPAR) Biomarker Activity (AID 2282998). The note with it: BioMAP 3C HUVEC, uPAR biomarker ELISA; actives raise or lower the signal. The procedure, abridged: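 Dose primary human umbilical vein endothelial cells, incubate 24 h, measure cell-surface uPAR by ELISA, then fit the signal in both directions against the DMSO negative control.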

Assay [15] in a line: BSK_3C_VCAM1: BioMAP Diversity Plus: 3C Assay for Vascular cell adhesion molecule 1 (VCAM1) Biomarker Activity (AID 2282999). The following applies: BioMAP 3C HUVEC, VCAM1 ELISA, cytokine-stimulated; actives raise or lower the signal. The procedure, abridged: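 Human umbilical vein endothelial cells were dosed with compound for 24 h, after which cell-surface VCAM-1 was quantified by ELISA. Bidirectional curve fitting used DMSO as negative control and activity baseline.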
In general terms: An ELISA detects its analyte on a solid surface through an enzyme-linked reagent.

Assay [16] has as its target Hepatocyte nuclear factor 4-alpha (Homo sapiens) (UniProt P41235). In words: ATG_HNF4a_TRANS: Attagene TRANS-FACTORIAL HepG2 Assay for human Hepatocyte Nuclear Factor 4 alpha (HNF4a) (AID 2282982; active means hit-call score of the fitted dose curve at least 0.9, where 1 is the maximum). The following applies: HepG2 HNF4a transactivation reporter, mRNA readout. A digest of the protocol:
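HepG2 cells transiently transfected with multiplexed GAL4-UAS reporter units responsive to chimeric NR-GAL4 proteins; compound exposure 24 h. Reporter mRNA quantified by RT-PCR, 6-FAM labelling, HpaI digestion and capillary electrophoresis; gain of signal versus DMSO baseline.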

The target of assay [17] is Oxysterols receptor LXR-alpha (Homo sapiens) (UniProt Q13133). In words: ATG_LXRa_TRANS: Attagene TRANS-FACTORIAL HepG2 Assay for human Liver X Receptor alpha (LXRa) (AID 2282980; active means hit-call score of the fitted dose curve at least 0.9, where 1 is the maximum). The following applies: HepG2 Attagene TRANS reporter, LXRa transactivation. The procedure, abridged: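 Transient HepG2 transfectants, 24 h dosing, RT-PCR/CE mRNA reporter quantitation; gain-of-signal vs DMSO.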

The target of assay [18] is Oxysterols receptor LXR-beta (Homo sapiens) (UniProt P55055). In words: ATG_LXRb_TRANS: Attagene TRANS-FACTORIAL HepG2 Assay for human Liver X Receptor beta (LXRb) (AID 2282981; active means hit-call score of the fitted dose curve at least 0.9, where 1 is the maximum). The following applies: HepG2 Attagene TRANS GAL4-LXRb reporter, mRNA. The procedure, abridged: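 HepG2 cells transiently transfected with multiple reporter transcription units carrying chimeric NR-Gal4 proteins acting on GAL4-UAS reporters; compound exposure 24 h. Reporter mRNA quantified by RT-PCR, 6-FAM labelling, HpaI digestion and capillary electrophoresis; gain of signal versus DMSO.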

For assay [19], the target named is Bile acid receptor (Homo sapiens) (UniProt Q96RI1). Nature of the assay: ATG_FXR_TRANS: Attagene TRANS-FACTORIAL HepG2 Assay for Farnesoid X Receptor (FXR) (AID 2282979; active means hit-call score of the fitted dose curve at least 0.9, where 1 is the maximum;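 further: hits raise reporter mRNA above DMSO so AC50 marks FXR activation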). The note with it: HepG2 Attagene TRANS FXR-GAL4 reporter transcription. The procedure, abridged:
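Chimeric FXR-GAL4 activity in transiently transfected human HepG2 liver cells is scored as induction of reporter mRNA after 24 h of dosing. Detection uses RT-PCR with fluorescent labelling and capillary electrophoresis, with DMSO serving as baseline.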

Results filed as inconclusive are left out. The source made the active and inactive calls. How the source made its calls, unless noted: active means hit-call score of the fitted dose curve at least 0.9, where 1 is the maximum; inactive means score below 0.9.

Nuclear receptor subfamily 4 group A member 2 (Homo sapiens), sequence (P43354 whole entry, looked up, the tested form may be a part): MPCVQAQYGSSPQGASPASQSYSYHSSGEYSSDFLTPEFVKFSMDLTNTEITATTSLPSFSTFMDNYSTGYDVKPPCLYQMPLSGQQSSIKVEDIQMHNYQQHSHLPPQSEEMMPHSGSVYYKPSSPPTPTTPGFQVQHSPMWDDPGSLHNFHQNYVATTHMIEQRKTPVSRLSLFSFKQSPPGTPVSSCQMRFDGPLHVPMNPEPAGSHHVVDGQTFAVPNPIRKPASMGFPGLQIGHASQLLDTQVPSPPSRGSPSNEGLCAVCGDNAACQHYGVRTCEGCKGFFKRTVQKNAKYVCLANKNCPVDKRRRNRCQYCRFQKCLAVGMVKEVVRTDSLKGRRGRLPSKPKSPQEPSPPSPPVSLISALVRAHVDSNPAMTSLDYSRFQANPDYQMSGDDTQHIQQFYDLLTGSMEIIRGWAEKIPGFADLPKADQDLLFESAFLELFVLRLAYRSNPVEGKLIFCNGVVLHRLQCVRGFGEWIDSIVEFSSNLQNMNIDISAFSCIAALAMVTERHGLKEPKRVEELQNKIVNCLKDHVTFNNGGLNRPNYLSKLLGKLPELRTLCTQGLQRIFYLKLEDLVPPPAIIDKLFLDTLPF
Nuclear respiratory factor 1 (Homo sapiens), sequence (Q16656 whole entry, looked up, the tested form may be a part): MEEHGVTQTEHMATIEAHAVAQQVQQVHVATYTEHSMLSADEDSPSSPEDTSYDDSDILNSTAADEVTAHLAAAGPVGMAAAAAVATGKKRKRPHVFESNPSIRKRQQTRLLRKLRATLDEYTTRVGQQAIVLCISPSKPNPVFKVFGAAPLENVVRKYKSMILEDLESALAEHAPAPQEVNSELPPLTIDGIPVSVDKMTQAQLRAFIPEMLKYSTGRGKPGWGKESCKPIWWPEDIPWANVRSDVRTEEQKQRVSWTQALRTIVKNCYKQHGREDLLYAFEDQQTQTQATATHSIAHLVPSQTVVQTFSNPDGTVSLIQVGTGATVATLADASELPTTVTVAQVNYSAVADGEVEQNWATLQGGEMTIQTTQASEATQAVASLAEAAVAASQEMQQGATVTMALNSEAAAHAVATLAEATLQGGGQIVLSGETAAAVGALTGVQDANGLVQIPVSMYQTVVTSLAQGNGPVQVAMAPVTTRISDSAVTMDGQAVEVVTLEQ
Oxysterols receptor LXR-alpha (Homo sapiens), sequence (Q13133 whole entry, looked up): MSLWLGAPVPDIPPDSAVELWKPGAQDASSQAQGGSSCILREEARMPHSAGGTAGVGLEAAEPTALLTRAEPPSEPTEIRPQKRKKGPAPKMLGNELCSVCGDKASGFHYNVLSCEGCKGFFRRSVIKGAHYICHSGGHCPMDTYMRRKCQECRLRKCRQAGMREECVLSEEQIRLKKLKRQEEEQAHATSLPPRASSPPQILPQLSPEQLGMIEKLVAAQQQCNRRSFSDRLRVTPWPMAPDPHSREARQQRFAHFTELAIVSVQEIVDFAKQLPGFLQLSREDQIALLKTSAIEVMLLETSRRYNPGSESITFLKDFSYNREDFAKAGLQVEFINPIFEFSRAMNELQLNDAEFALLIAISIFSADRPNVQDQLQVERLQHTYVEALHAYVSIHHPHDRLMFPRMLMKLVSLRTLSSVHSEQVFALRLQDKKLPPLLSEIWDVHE
Cellular tumor antigen p53 (Homo sapiens), sequence (P04637 whole entry, looked up): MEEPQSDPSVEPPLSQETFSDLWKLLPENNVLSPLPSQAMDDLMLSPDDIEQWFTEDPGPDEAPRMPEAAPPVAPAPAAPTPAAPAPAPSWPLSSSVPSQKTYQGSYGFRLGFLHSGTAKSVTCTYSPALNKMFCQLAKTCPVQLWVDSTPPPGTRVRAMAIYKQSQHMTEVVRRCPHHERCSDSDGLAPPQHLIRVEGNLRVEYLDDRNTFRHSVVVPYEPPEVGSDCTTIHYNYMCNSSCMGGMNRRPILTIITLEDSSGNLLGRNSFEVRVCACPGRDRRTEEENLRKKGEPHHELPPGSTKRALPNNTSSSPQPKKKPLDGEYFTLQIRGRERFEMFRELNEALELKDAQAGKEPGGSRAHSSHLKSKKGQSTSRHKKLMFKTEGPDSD
Glucocorticoid receptor (Homo sapiens), sequence (P04150 whole entry, looked up, the tested form may be a part): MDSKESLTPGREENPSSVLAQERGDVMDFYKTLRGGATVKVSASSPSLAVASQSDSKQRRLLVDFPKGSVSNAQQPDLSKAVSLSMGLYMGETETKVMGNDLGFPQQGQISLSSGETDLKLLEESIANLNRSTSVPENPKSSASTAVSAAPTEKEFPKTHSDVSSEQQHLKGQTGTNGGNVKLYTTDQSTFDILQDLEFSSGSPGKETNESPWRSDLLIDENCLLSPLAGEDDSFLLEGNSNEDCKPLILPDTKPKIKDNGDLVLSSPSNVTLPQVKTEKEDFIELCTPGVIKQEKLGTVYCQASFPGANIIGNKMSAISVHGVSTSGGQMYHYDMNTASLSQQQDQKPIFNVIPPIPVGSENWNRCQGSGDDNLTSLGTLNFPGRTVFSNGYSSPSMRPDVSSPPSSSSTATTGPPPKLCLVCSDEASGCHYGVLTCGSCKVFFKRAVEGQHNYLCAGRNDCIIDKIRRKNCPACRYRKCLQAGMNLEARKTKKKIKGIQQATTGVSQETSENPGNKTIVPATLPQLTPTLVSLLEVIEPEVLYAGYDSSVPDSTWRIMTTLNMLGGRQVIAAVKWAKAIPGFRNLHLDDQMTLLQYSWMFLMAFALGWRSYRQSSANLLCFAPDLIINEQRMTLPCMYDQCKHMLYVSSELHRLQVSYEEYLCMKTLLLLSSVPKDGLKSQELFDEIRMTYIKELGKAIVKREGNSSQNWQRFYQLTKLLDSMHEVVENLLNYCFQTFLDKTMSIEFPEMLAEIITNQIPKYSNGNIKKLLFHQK
Oxysterols receptor LXR-beta (Homo sapiens), sequence (P55055 whole entry, looked up, the tested form may be a part): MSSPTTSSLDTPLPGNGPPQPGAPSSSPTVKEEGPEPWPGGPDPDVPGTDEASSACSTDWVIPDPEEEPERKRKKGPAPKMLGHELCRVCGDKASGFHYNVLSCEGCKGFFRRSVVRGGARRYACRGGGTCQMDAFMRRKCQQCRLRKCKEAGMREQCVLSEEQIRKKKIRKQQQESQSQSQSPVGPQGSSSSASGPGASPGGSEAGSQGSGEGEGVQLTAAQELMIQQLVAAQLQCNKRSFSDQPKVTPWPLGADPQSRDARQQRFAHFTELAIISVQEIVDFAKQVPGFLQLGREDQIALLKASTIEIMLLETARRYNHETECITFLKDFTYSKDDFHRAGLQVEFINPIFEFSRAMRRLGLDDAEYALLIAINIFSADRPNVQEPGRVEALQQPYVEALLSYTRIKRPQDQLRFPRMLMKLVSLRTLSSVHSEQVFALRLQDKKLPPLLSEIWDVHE
Hepatocyte nuclear factor 4-alpha (Homo sapiens), sequence (P41235 whole entry, looked up, the tested form may be a part): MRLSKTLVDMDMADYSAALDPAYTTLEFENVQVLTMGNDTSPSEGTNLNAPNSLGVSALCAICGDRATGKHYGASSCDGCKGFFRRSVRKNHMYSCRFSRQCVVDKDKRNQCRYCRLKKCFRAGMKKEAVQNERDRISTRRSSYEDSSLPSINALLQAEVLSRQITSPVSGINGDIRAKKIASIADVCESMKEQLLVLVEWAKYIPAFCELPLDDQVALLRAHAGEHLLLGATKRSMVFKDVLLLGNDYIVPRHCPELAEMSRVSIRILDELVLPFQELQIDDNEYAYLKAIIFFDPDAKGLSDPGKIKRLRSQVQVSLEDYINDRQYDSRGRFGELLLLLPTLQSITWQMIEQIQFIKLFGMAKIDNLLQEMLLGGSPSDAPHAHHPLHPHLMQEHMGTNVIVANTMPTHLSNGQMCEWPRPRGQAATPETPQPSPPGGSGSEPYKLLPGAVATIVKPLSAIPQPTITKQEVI
Transcriptional activator Myb (Homo sapiens), sequence (P10242 whole entry, looked up): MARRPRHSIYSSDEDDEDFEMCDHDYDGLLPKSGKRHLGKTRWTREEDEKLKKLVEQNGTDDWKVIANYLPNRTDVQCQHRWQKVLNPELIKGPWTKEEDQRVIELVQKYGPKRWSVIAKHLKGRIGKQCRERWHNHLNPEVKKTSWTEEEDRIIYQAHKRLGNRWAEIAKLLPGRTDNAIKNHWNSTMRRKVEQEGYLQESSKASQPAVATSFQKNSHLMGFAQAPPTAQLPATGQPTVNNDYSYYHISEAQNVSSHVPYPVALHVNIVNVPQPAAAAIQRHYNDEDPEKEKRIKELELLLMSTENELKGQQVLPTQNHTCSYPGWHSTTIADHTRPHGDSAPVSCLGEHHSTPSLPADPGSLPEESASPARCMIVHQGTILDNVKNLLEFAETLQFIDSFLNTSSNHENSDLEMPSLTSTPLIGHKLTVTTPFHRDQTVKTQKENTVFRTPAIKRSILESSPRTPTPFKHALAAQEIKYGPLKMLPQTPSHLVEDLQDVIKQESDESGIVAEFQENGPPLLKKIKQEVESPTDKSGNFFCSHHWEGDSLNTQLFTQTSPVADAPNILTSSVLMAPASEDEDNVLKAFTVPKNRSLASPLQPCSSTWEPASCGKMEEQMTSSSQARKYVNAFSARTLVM
Myc proto-oncogene protein (Homo sapiens), sequence (P01106 whole entry, looked up): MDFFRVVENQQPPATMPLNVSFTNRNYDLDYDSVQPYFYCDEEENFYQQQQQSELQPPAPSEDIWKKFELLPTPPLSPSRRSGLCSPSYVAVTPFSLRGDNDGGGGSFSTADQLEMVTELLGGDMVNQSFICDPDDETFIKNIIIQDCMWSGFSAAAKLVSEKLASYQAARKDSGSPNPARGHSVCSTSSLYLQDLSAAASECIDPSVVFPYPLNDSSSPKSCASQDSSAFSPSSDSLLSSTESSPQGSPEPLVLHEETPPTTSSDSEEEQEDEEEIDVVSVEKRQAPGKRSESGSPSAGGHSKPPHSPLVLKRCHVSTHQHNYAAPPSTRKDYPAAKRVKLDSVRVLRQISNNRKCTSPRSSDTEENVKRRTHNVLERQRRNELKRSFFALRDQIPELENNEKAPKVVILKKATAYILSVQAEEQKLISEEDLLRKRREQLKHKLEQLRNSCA

As to `CC(C)COC(=O)c1ccccc1O`, the call in [1], in assay [2], in assay [3], in assay [4], in assay [5] and in [6] was inactive. The result in [7], in [8], in assay [9], in [10] and in [11] was inactive.

`CCCCOCCOCCO`: the call in assay [1], in assay [2], in assay [3], in assay [4], in assay [5] and in [6] was inactive. Moreover, the compound was called inactive in assay [8], in assay [9], in [10], in assay [11], in [12] and in assay [13]. Moreover, the result in [14] and in assay [15] was inactive.

Consider `CC1(C)[C@H](C=C(Cl)Cl)[C@H]1C(=O)OCc1cccc(Oc2ccccc2)c1`, for which the outcome in assay [1], in assay [16], in assay [2], in [4], in assay [5] and in assay [6] was inactive. Moreover, the result in [7], in assay [8], in assay [10], in assay [11], in assay [12] and in assay [13] was inactive. Further, the outcome in assay [14] and in assay [15] was inactive.

Turning to `CCCCCC1CCC(=O)O1` (stereo not given), the result in assay [1], in assay [4], in assay [5], in assay [6], in assay [7] and in [8] was inactive. Besides, the compound was classed as inactive in assay [10], in assay [11] and in [12].

For `O=c1cc(-c2ccc(O)cc2)oc2cc(O)cc(O)c12`, the result in assay [17], in [18], in assay [16], in assay [2], in assay [4] and in assay [5] was inactive. Further, the compound was classed as inactive in assay [6], in assay [7], in assay [8], in assay [10] and in [12]. In addition, the AC50 in assay [11] was 26.5 µM (active).

Take `COc1ccccc1NC(=O)CC(C)=O`: the call in [17], in assay [18], in assay [16], in [3], in assay [4] and in assay [5] was inactive. Further, the compound was classed as inactive in assay [6], in assay [7], in [8], in assay [9], in [10] and in assay [11]. Moreover, the result in [12], in assay [13], in assay [14] and in assay [15] was inactive.

Consider `CCn1cc(C(=O)O)c(=O)c2ccc(C)nc21`, for which the compound was called inactive in [19], in assay [2], in [3], in assay [5], in [6] and in assay [8]. In addition, the compound was called inactive in assay [9], in [10], in [11], in assay [13], in assay [14] and in assay [15].

With `COc1ccc(N)c(C)c1`, the result in [17], in assay [18], in assay [16], in [4], in assay [5] and in assay [6] was inactive. Further, the result in assay [7], in [8], in [9] and in assay [11] was inactive. Further, the AC50 in assay [10] is 46.3 µM (active).

For the compound `CC1=CCC(=C(C)C)CC1`, the result in [17], in [18], in [16], in [4], in assay [5] and in [6] was inactive. Also, the call in assay [7], in assay [8], in assay [11] and in [12] was inactive. For the same compound, the AC50 in assay [10] is 32 µM (active).
